# Values joined by “and” are separate entries in the source; they are usually repeats but may differ in a detail not shown here. Equal entries are not always repeated. Inconclusive results are not listed. A call without a number means that no potency is given here. A number with no mark means an inactive call. Active and inactive are the calls of the source. Calls come from the whole dose curve; as a rule, active = well fitted inhibition curve with a large enough effect; inconclusive = small, poorly fitted or top-dose-only effect; inactive = flat fitted curve, though single readings scatter. Where a SMILES comes first, the peptide text is derived from it. [ ]: non-standard residue; d: D form.
# Tested on: HEK293
# Assay: Cytotoxic Profiling of Annotated Libraries Using Quantitative High-Throughput Screening (AID 1296008); note: nearly all actives have a fitted effect of over 60% in size
# Settings: Five cell lines viability, CellTiter-Glo ATP luminescence, 48-72 h; max response: hits give low values
# In short: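 Compounds were pin-transferred onto cells and incubated 48 or 72 hr at 37 degree Celsius, 95% humidity. CellTiter-Glo was added, plates sat 10 min at room temperature, then ATP-coupled luminescence was imaged as the viability read-out.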
# Potency is the fitted concentration of half-maximal effect.
SMILES,outcome,Potency,max response [%]
CCOC(=O)[C@H](CCc1ccccc1)CC1(C(=O)N[C@H]2CCc3ccccc3N(CC(=O)O)C2=O)CCCC1,inactive,,
O=C(c1ccc(NS(=O)(=O)c2cccc3cccnc23)cc1)N1CCN(CC2CC2)CC1,inactive,,
CC(=O)O[C@H]1[C@H](Oc2ccccc2COC(=O)C2(O)C=CCCC2=O)O[C@H](CO)[C@@H](O)[C@@H]1O (some centres undefined),inactive,,
CCc1nc(C(N)=O)c(Nc2ccc(N3CCC(N4CCN(C)CC4)CC3)c(OC)c2)nc1NC1CCOCC1,,1.61 µM (active) and 1.32 µM (active),
CCCC(N[C@@H](C)C(=O)N1[C@H](C(=O)O)C[C@@H]2CCCC[C@@H]21)C(=O)OCC (some centres undefined),inactive,,
C=CC(C)(O)CC/C=C(\C)C(=O)OC1CC2(C(=O)O)CCC3(C)C(=CCC4C5(C)CCC(OC6OC(COC7OCC(O)C(O)C7O)C(O)C(OC7OCC(O)C(O)C7O)C6OC6OC(CO)C(O)C(O)C6OC6OCC(O)C(O)C6O)C(C)(C)C5CCC43C)C2CC1(C)C (centres undefined),inactive,,
COc1cc(/C=C/C(=O)OC(C)(C)C(OC2OC(CO)C(O)C(O)C2O)C(=O)OCc2ccc(OC3OC(CO)C(O)C(O)C3O)cc2)ccc1O (centres undefined),inactive,,
CN1Cc2c(N)cccc2C(c2ccccc2)C1 (centres undefined),,,3.6
CC1=C2C(=O)C=C(CO)[C@@H]2[C@H]2OC(=O)[C@H](C)[C@@H]2[C@@H](O)C1,inactive,,
CC1(C)NC2N(C1=O)c1ccccc1C2(O)CC(C(=O)O)n1cnc2ccccc2c1=O (centres undefined),inactive,,
Cn1c(=O)c2nc(/C=C/c3cccc(Cl)c3)n(C)c2n(C)c1=O,inactive,,
C=C1CCC2C(C)(C(=O)O)CC(O)CC2(C)C1CC/C(C)=C/C(=O)O (centres undefined),inactive,,
Cc1coc2c1CC1OC1(C)CCC1OC1(C)C2 (centres undefined),inactive,,
COc1ccc(C)c2sc(NC(=O)c3ccncc3)nc12,inactive,,
C/C=C(\C)C(=O)O[C@@H]1CC2[C@@H](CC=C3C[C@@H](O[C@H]4C[C@H](OC)[C@H](O[C@H]5C[C@H](OC)[C@H](O[C@H]6C[C@H](OC)[C@H](O[C@H]7C[C@@H](OC)[C@H](O[C@@H]8O[C@H](CO)[C@@H](O)[C@H](O)[C@H]8O)[C@@H](C)O7)[C@@H](C)O6)[C@@H](C)O5)[C@@H](C)O4)CC[C@@]32C)[C@@]2(O)CC[C@H](C(C)=O)[C@@]12C (some centres undefined),inactive,,
OC[C@H]1O[C@@H](Oc2cc(O)cc(-c3cc4ccc(O)cc4o3)c2)[C@H](O)[C@@H](O)[C@@H]1O,inactive,,
CC1CCC2(C)C(CC(O)C(O)C23CO3)C1(C)CCC1=CC(=O)OC1O (centres undefined),inactive,,
CC1(C)CCCC2(C)C(CO)C3CCC2C31 (centres undefined),inactive,,
Cc1c(N2C(=O)c3ccc(C(=O)O)cc3C2=O)c(=O)n(-c2ccccc2)n1C,inactive,,
CC1(C)CCC(C)(C)c2cc3c(cc21)Sc1ccccc1N=C3c1ccc(C(=O)O)cc1,inactive,,

SMILES,outcome,Potency,max response [%]
CC(=O)N[C@H](Cc1ccc(O)cc1)C(=O)N[C@H](CCCN=C(N)N)C(=O)N[C@H](Cc1ccccc1)C(N)=O (Ac-[dY]-[dR]-[dF]-NH2),inactive,,
COc1ccc(C(O[C@@H]2O[C@H](CO)[C@@H](O)[C@H](O)[C@H]2O)C(CO)Oc2ccc(/C=C/CO)cc2OC)cc1O (some centres undefined),inactive,,
COc1ccccc1[C@@H]1C2=C(CC(C)(C)CC2=O)Nc2n[nH]c(C(F)(F)F)c21,inactive,,
C[C@]1(OC(=O)/C=C/c2ccccc2)C[C@H](O)[C@]2(O)C=CO[C@@H](O[C@@H]3O[C@H](CO)[C@@H](O)[C@H](O)[C@H]3O)C12 (some centres undefined),inactive,,
COC1CC(OC2CCC3(C)C(=CCC4C3CCC3(C)C(C(C)O)CCC43O)C2)OC(C)C1OC1OC(C)C(OC2OC(COC3OC(COC4OC(CO)C(O)C(O)C4O)C(O)C(O)C3O)C(O)C(O)C2O)C(OC)C1O (centres undefined),inactive,,
CC(=O)N[C@H]1CCN(c2ccc(C3=NOC(CN[S+](=O)([O-])C(C)C)C3)cc2F)C1 (some centres undefined),inactive,,
CN(C)C/C=C/C(=O)Nc1ccc(C(=O)Nc2cccc(Nc3ncc(Cl)c(-c4c[nH]c5ccccc45)n3)c2)cc1,,186 nM (active),
COc1cc(N2CCC(N(C)C)CC2)ccc1Nc1ncc(Cl)c(Nc2ccccc2P(C)(C)=O)n1,,5.17 µM (active) and 1.86 µM (active),
CC[C@H]1OC(=O)[C@H](C)[C@@H](O[C@H]2C[C@@](C)(OC)[C@@H](O)[C@H](C)O2)[C@H](C)[C@@H](O[C@@H]2O[C@H](C)C[C@H](N(C)C)[C@H]2O)[C@@](C)(O)C[C@@H](C)[C@@H]2N[C@@H](COCCOC)OC([C@H]2C)[C@]1(C)O,inactive,,
Cc1cc(O)cc(Oc2cc(C)c(C(=O)O)c(O)c2)c1,inactive,,
CN1C(=O)c2ccccc2-n2c(nc3ccccc3c2=O)/C1=C/c1ccccc1,inactive,,
C=C1C(OC(C)=O)C(=O)C2C(C)(C)C(OC(C)=O)CCC2(C)C1CC(OC(C)=O)/C(C)=C/COC(C)=O (centres undefined),inactive,,
CC[C@H](/C=C/[C@@H](C)[C@H]1CC[C@H]2[C@@H]3CC=C4C[C@@H](O)CC[C@]4(C)[C@H]3CC[C@]12C)C(C)C,inactive,,
N[C@@H](CC(=O)N1CCn2c(nnc2C(F)(F)F)C1)Cc1[nH]nc2c(F)c(F)ccc12,inactive,,
C/C=C1/[C@H](O[C@@H]2O[C@H](CO)[C@@H](O)[C@H](O)[C@H]2O)OC=C(C(=O)OC)[C@H]1CC(=O)O[C@@H]1O[C@H](CO)[C@@H](O)[C@H](O)[C@H]1O,inactive,,
COc1cc([C@H]2OC[C@@H]3[C@@H](c4ccc(O[C@@H]5O[C@H](CO)[C@@H](O)[C@H](O)[C@H]5O)c(OC)c4)OC[C@]23O)ccc1O,inactive,,
CNc1nc(Nc2cnn([C@H]3CCN(C4COC4)C[C@@H]3F)c2Cl)ncc1C(F)(F)F,,23.1 µM (active) and 9.33 µM (active),
C[C@@H](Nc1cc(NS(=O)(=O)N2CCC2)nc(SCc2cccc(F)c2F)n1)[C@@H](O)CO,inactive,,
C=C1CCC(OC(C)=O)C2(C)CC3(O)OC(=O)C(C)=C3CC12 (centres undefined),inactive,,

# From PubChem BioAssay (NCATS)
